Bioassay records as filed in PubChem.
Shown are actives, neighbours in structure and some others; about 2.7% of the full set was active somewhere.
PfGluPho inh – PfG6PD enzyme inhibitors, primary screen, biochemical, fluorescence intensity, uHTS; inhibition, % at 20 µM; 350,000 tested, 0.78% active; AID 504690, 2011; PfGluPho enzyme, NADPH resazurin-diaphorase fluorescence;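 active = inhibition reaching at least a set limit at 20 µM in the primary screen, cut at about 59% in these data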;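 note: 0% = DMSO wells with substrate and 100% = DMSO wells lacking glucose-6-phosphate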
Neddylation inh – inhibitors of cullin neddylation, primary screen, biochemical, TR-FRET, uHTS, NAE and Ubc12. calls only at 25 µM. NEDD8-conjugating enzyme Ubc12 (Homo sapiens) + NEDD8-activating enzyme E1 regulatory …. 360,000 tested, 0.58% active. AID 651699, 2012; in the data active = inhibition above about 36%
FAS TE block – FAS thioesterase domain inhibitors, primary screen, biochemical, fluorescence intensity, uHTS; Fatty acid synthase (Homo sapiens), P49327; recombinant FAS-TE, OMFH fluorogenic substrate, fluorescence endpoint; AID 602261, 2012; inhibition, % at 15 µM; 360,000 tested, 0.67% active;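 active = compounds whose normalised, plate-corrected inhibition of enzyme fluorescence in the single-dose primary screen is 50% or more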;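 note: 0% = DMSO with enzyme and 100% = substrate without enzyme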
proKLK7 act – proKLK7 zymogen activators, primary screen, biochemical, fluorescence intensity; Kallikrein-7 (Homo sapiens), P49862; purified proKLK7, EDANS-DABCYL substrate fluorescence; 100% is mature enzyme control, 0% vehicle; activation, % at 7 µM; 370,000 tested, 0.9% active; AID 652039, 2013;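 active = activation above the mean of all tested compounds plus 3 SD, computed per campaign excluding outliers beyond control limits, cut at about 13% in these data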
Target sequence (P49862 whole entry, looked up): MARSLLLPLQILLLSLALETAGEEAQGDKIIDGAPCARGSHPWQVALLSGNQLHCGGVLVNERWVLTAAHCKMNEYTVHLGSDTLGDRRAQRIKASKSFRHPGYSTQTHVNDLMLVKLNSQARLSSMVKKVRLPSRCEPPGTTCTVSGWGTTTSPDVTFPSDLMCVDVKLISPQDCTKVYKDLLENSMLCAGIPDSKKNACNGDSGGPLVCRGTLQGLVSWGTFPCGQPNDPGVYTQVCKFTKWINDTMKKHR
Neddyl inh conf – blockade of NEDD8 conjugation to cullin – biochemical, TR-FRET, single concentration, confirmation; shares compounds with Neddylation inh; TR-FRET cullin neddylation biochemical assay; calls only at 25 µM; 1,800 tested, 13% active; AID 652217, 2013; in the data active = inhibition above about 40%;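 note: neddylation substrate is the cullin 1 ring ligase complex with SKP2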
proKLK7 act conf – proKLK7 zymogen activators, confirmation, biochemical, fluorescence intensity, triplicate | AID 686949, 2013 | activation, % at 7 µM | purified proKLK7, EDANS-DABCYL substrate fluorescence; scaled: vehicle 0, mature enzyme 100 | 3,200 tested, 68% active | shares compounds with proKLK7 act;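 active = activation, as change over the incubation, above the mean of all tested compounds plus 3 SD, cut at about 13% in these data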
EDANS interfere – EDANS-DABCYL substrate optical interference, artefact control for kallikrein-7 zymogen activator project, biochemical, fluorescence intensity, high throughput; AID 686952, 2013; activation, % at 7 µM; 3,200 tested, 80% active; no enzyme, 4 h; solvent 0%, active enzyme control 100%; shares compounds with proKLK7 act;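 active = activation above the all-compound mean plus 3 SD, ignoring values outside control-based bounds, cut at about 4.8% in these data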;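 note: value is the 4 h activation minus the activation read at time zero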
* marks the source's active call; other numbers are inactive results; i = inactive; / = no result shown; + = active, no number.

SMILES	PfGluPho inh	Neddylation inh	FAS TE block	proKLK7 act	Neddyl inh conf	proKLK7 act conf	EDANS interfere
Cc1ccc(N=c2oc3cc(O)ccc3cc2C(N)=O)cc1	0.0	+	-5.1	24.2*	/	9.7	10.7*
OCCCNC(=S)Nc1ccc2nccnc2c1	27.4	+	3.0	-0.2	i	/	/
COC(=O)CCCn1cc(CN2CC=CS2(=O)=O)nn1	/	/	/	-0.4	/	/	/
O=C(O)c1sc2cc(C(F)(F)F)cnc2c1-c1cccs1	-16.9	+	-3.3	2.7	+	/	/
COc1ccc(-c2cn3cccnc3n2)cc1F	6.8	/	-8.5	64.3*	/	77.7*	82.5*
Cc1cc(=O)[nH]c(SCC(=O)Nc2cccc(C)c2C)n1	/	/	/	0.5	/	/	/
Oc1cnc2ccccc2c1CN1CCOCC1	1.6	+	-6.5	15.1*	i	5.3	6.9*
COc1ccc(-c2cn3cccnc3n2)cc1NS(=O)(=O)c1ccccc1	19.0	+	6.4	16.3*	i	4.3	5.2*
CCCOC(=O)c1ccc(Oc2coc3c(CN(CC)CC)c(O)ccc3c2=O)cc1	-14.5	/	-9.6	59.7*	/	-64.7	47.6*
COc1cc2c(cc1OC)C(C1C(=O)CC(C)(C)CC1=O)N(C(=O)CCl)CC2 (stereo unspecified)	12.6	+	-3.6	124.2*	i	12.4	15.2*
CCN(CC)Cc1c(O)ccc2c(-c3ccccc3)cc(=O)oc12	0.6	+	-5.6	22.2*	i	23.4*	28.6*
OCc1ccccc1-c1nc(NCC2CC2)nc2ccsc12	/	/	-5.8	14.6*	/	-17.8	6.9*
CCC(C)NC(=O)CN1c2cccc3cccc(c23)S1(=O)=O (stereo unspecified)	-8.2	+	-0.9	14.2*	i	6.5	9.6*
CCOc1ccc2[nH]c(=O)c(CN(Cc3cccs3)C(CC)c3nnnn3C(C)(C)CC)cc2c1 (stereo unspecified)	0.3	+	-7.7	-0.1	i	/	/
COc1ccc(CN(CC#Cc2ccccc2)Cc2ccccc2)c(OC)c1	/	/	/	1.0	/	/	/
COc1ccc(-c2nc3ccc(C)cn3c2Cc2ccccc2)cc1OC	/	/	9.7	-5.8	/	/	/
Cc1ccc2c(COC(=O)CC3Sc4ccccc4NC3=O)cc(=O)oc2c1C (stereo unspecified)	6.2	i	-2.2	-0.6	/	/	/
CCc1cc(=O)oc2c(C)c(OCC(=O)N3CCC(C(=O)O)CC3)ccc12	-8.5	+	-4.0	1.6	+	/	/
Cc1ccc(C(=O)N2CCc3cc4c(cc3C2C)OCCCO4)cc1 (stereo unspecified)	-1.1	i	2.5	12.9*	/	5.7	6.7*
COc1cc2c(cc1OC)CN(Cc1cc(=O)oc3cc(C)c(Cl)cc13)CC2	-8.4	i	18.2	14.7*	/	-7.7	-5.8
NCCNC(=O)c1c(NC(=O)c2ccccc2)sc2c1CCCC2	14.8	+	-7.1	19.2*	i	-3.0	-4.0
CC1=C(C)C(=O)N(c2ccccn2)C1=O	3.0	i	-10.1	0.3	/	/	/
Cc1cccn2c(=O)c3cc(C(=O)NCC4CCCO4)c(=N)n(CC4CCCO4)c3nc12 (stereo unspecified)	3.0	i	-5.4	145.1*	/	32.9*	42.1*
COC(=O)[C@]12C[C@H](CC(=O)NCc3cccs3)C(=O)N(Cc3ccc4c(c3)OCO4)C1=C[C@H](C(C)C)O[C@@H]2C1CC1	/	/	/	0.8	/	/	/
Cc1ccc(-c2nc(=O)[nH]c3ccccc23)cc1	5.9	i	-11.0	14.3*	/	16.4*	18.9*
SMILES	PfGluPho inh	Neddylation inh	FAS TE block	proKLK7 act	Neddyl inh conf	proKLK7 act conf	EDANS interfere
COC(=O)CCC(=O)OC1(C)C(=O)C=C2C=C(C3CC3)N(CCCCO)C=C2C1=O (stereo unspecified)	51.9	i	-11.6	0.5	/	/	/
NNC(=O)c1ccc(CSc2cccc3cccnc23)cc1	-7.4	+	0.2	12.7*	+	4.4	-1.1
CCc1cc2c(=O)c(-c3nc4ccccc4n3C)c(C)oc2cc1OC(C)=O	-1.7	+	-1.4	38.1*	i	69.2*	65.9*
CCCCCCC12Cc3cc(OC)c(OC)cc3C(O1)C1=C(O2)C(C)(C)CCC1=O (stereo unspecified)	/	/	/	1.6	/	/	/
Cc1ccc(F)c(S(=O)(=O)NC(=O)C2(C)CCN2C(=O)c2sccc2C)c1 (stereo unspecified)	/	i	-4.6	-0.2	/	/	/
COc1ccc2oc(=O)c(-c3nnc(NCc4ccco4)s3)cc2c1	6.0	+	-16.7	35.4*	i	-78.4	-80.6
CCc1ccc(-c2cn3nc(-c4ccccc4)cnc3n2)cc1	-5.2	i	-3.2	-14.4	/	/	/
CNCc1ccccc1Sc1cccc(O)c1	8.7	i	-5.2	-0.4	/	/	/
O=S1(=O)CC2c3ccc(F)cc3CN2CN1CCc1ccccc1 (stereo unspecified)	/	/	/	-0.9	/	/	/
COC(=O)c1ccc(C(=O)OC)c(NC(=O)/C=C/C(=O)O)c1	-16.9	+	-0.7	15.5*	i	0.6	1.8
O=C(Cc1ccccc1)N/N=C/c1cc(Br)cc(Cl)c1O	-38.1	/	31.6	-5.8	/	/	/
NC(=O)c1csc(-c2ccc(CO)o2)n1	/	i	-4.1	-0.2	/	/	/
O=C(Nc1cccc(N2C(=O)C=CC2=O)c1)c1cccs1	/	i	3.8	-0.2	/	/	/
O=C(OC12CCCN(C1)/C(=C/c1ccccc1)C2)C1CCCC1 (stereo unspecified)	/	/	/	0.2	/	/	/
COc1cccc(C(=O)Nc2cc(-c3cn4cccnc4n3)ccc2C)c1	3.0	/	-3.9	30.7*	/	12.3	-1.6
NC1=Nc2cccc3cccc1c23	31.7	+	-10.2	52.8*	i	25.0*	27.2*
Cn1cc(/C(Cc2ccccc2)=N\O)c2ccccc21	4.4	i	-31.1	1.2	/	/	/
O=C1C=C(c2ccc(-c3ccccc3)cc2)C[C@@H](c2ccc(Cl)cc2)C1	10.6	i	28.7	-0.9	/	/	/
CC1CC(NC(=O)c2cc3c(=O)n4ccccc4nc3n2C)CC(C)(C)C1 (stereo unspecified)	30.8	/	8.1	-83.5	/	/	/
